From PubChem BioAssay (NCATS)
Values joined by “and” are separate entries in the source; they are usually repeats but may differ in a detail not shown here. Equal entries are not always repeated. Inconclusive results are not listed. Active and inactive are the calls of the source. Unless noted, calls follow the shape of the dose curve; as a rule, active = well fitted curve in the direction sought with a large enough effect; inconclusive = small, poorly fitted or top-dose-only effect, or another doubt; inactive = no such curve, though single readings can be large; an effect the other way counts as inactive or inconclusive.

Key:
[1] = Cell Viability - Jurkat (AID 426;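 active = dose-dependent loss of cell ATP signal giving a full or clear fitted curve, ranked by lower potency value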;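 also: potency is read from the fitted curve at half-maximal effect; cells exposed to compound for 40 hours at 37 °C before ATP read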); settings: qHTS
Procedure, shortened: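 Cytotoxicity taken as drop in cellular ATP (CellTiter-Glo luminescence, 20 min room temperature) after 40 hr, 37C treatment of 5000 Jurkat Clone E6-1 cells per well; concentration-response fitted with Hill equation for AC50.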

[2] = Cell Viability - HUV-EC-C (AID 542); settings: HUV-EC-C endothelial cell viability, qHTS; series mostly up to 92.2 µM;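 also: cells exposed to compound for 40 hours; % is scaled to controls: 0 for no effect and ±100 for the full control effect; nearly all actives have a fitted effect of over 35% in size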
Procedure, shortened: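 CellTiter-Glo luminescence measured ATP loss in HUV-EC-C cells (1000/well) after 40 hr compound exposure at 37 °C, in complete culture medium. Concentration-response data were Hill-fitted to give AC50.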

[3] = Cell Viability - H-4-II-E (AID 543); settings: H-4-II-E rat hepatoma viability; series mostly up to 92.2 µM;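 also: cells exposed to compound for 40 hours; % is scaled to controls: 0 for no effect and ±100 for the full control effect; nearly all actives have a fitted effect of over 35% in size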
Procedure, shortened: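 CellTiter-Glo luminescence (intracellular ATP) measured after 40 h compound exposure at 37 °C in H-4-II-E rat hepatoma cells seeded at 1500/well. Values are AC50s fitted with the standard Hill equation.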

[4] = MultiTox-Fluor Cytotoxicity Assay - LYMP1-001 - Live Cells (AID 947); settings: LYMP1-001 lymphoblastoid cells, live-cell protease fluorescence viability; series mostly up to 92.2 µM;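 also: 0% = DMSO only and full inhibition = tetraoctylammonium bromide control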
[5] = MultiTox-Fluor Cytotoxicity Assay - LYMP1-002 - Dead Cells (AID 960); settings: LYMP1-002 lymphoblastoid cells, dead-cell protease fluorescence; series mostly up to 46.1 µM;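 also: 0% = DMSO and 100% = tetraoctylammonium bromide; nearly all actives have a fitted effect of over 60% in size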
Procedure, shortened: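 Dead-cell fluorescence (Ex/Em 485/520) after 16 h compound exposure at 37 C of LYMP1-002 lymphoblastoid cells in complete medium; AC50 by Hill equation, with data scaled between DMSO and 15 uM tetraoctylammonium bromide.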

[6] = Cell Viability - LYMP2-007 (AID 979); settings: LYMP2-007 lymphoblastoid cell viability; series mostly up to 92.2 µM;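 also: cells exposed to compound for 24 h before reading; 0% = DMSO only and the negative end = 92 µM tetraoctylammonium bromide; nearly all actives have a fitted effect of over 60% in size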
Procedure, shortened: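 AC50 values come from Hill-equation fits of luminescent intracellular ATP (CellTiter-Glo, 30 min, room temperature) following 24 h compound exposure at 37 C. Cells: LYMP2-007 lymphoblastoid line, 2500 per well, in complete culture medium.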

[7] = Cell Viability - LYMP2-008 (AID 980); settings: LYMP2-008 lymphoblastoid cell viability, qHTS; series mostly up to 92.2 µM; also: % is scaled to controls: 0 for no effect and ±100 for the full control effect; nearly all actives have a fitted effect of over 60% in size
Procedure, shortened: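 Cytotoxicity determined from ATP-dependent luciferase luminescence (CellTiter-Glo) following 24 h compound exposure of human lymphoblastoid LYMP2-008 cells at 37 C. Concentration-response data fitted to the Hill equation to give AC50.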

[8] = Cell Viability - LYMP2-010 (AID 981); settings: LYMP2-010 lymphoblastoid cell viability, qHTS; series mostly up to 92.2 µM; also: % is scaled to controls: 0 for no effect and ±100 for the full control effect; nearly all actives have a fitted effect of over 55% in size
Procedure, shortened: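 CellTiter-Glo ATP luminescence measured cytotoxicity after 24 h compound exposure at 37 C. LYMP2-010 cells were seeded at 2500/well, with tetraoctylammonium bromide as control; concentration-response curves gave AC50 values by the Hill equation.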

[9] = Cell Viability - LYMP2-018 (AID 985); settings: LYMP2-018 lymphoblastoid cells, viability (qHTS); series mostly up to 92.2 µM;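 also: plate controls were DMSO only for no effect and tetraoctylammonium bromide at 92 µM for full effect; nearly all actives have a fitted effect of over 50% in size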
Procedure, shortened: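 Viability read as CellTiter-Glo luminescence (cellular ATP) after 24 hr compound exposure at 37 C of 2500 LYMP2-018 lymphoblastoid cells/well, pre-plated 5 hr. Hill-equation modelling gave AC50.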

[10] = Cell Viability - LYMP2-020 (AID 986); settings: series mostly up to 92.2 µM;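 also: plate controls were DMSO only for no effect and tetraoctylammonium bromide at 92 µM for full effect; nearly all actives have a fitted effect of over 55% in size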
Procedure, shortened: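 Cytotoxicity in qHTS format: luminescent ATP readout from CellTiter-Glo after 24 h compound exposure at 37 C in complete medium. LYMP2-020 lymphoblastoid cells were seeded at 2500/well; concentration-response data fitted to the Hill equation for AC50.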

[11] = Cell Viability - LYMP2-022 (AID 987); settings: LYMP2-022 lymphoblastoid cell viability; series mostly up to 92.2 µM;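 also: 0% = DMSO alone and full effect = tetraoctylammonium bromide at 92 µM; nearly all actives have a fitted effect of over 55% in size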
Procedure, shortened: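 Cytotoxicity read as decreased cellular ATP (CellTiter-Glo luminescence, 30 min room temperature) after 24 hours compound exposure of 2500 lymphoblastoid LYMP2-022 cells/well at 37 C. Concentration-response data fitted with standard Hill equation for AC50.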

[12] = Cell Viability - LYMP2-026 (AID 989); settings: LYMP2-026 lymphoblastoid cell viability, qHTS; series mostly up to 92.2 µM; also: % is scaled to controls: 0 for no effect and ±100 for the full control effect; nearly all actives have a fitted effect of over 50% in size
Procedure, shortened: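 Cytotoxicity read as ATP-dependent luminescence (CellTiter-Glo, 30 min room temperature) after 24 h compound treatment at 37 C. LYMP2-026 lymphoblastoid line seeded at 2500 cells/well; AC50 derived by standard Hill equation.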

[13] = Cell Viability - LYMP1-002 - Assay at 24 hr (AID 993); settings: LYMP1-002 lymphoblastoid cells viability; series mostly up to 92.2 µM; also: % is scaled to controls: 0 for no effect and ±100 for the full control effect
Procedure, shortened: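 qHTS cytotoxicity at 24 h: CellTiter-Glo ATP luminescence in lymphoblastoid line LYMP1-002 incubated with compound at 37 °C. Concentration-response modeled with the Hill equation for AC50; tetraoctylammonium bromide served as positive control.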

[14] = Cell Viability - LYMP1-002 - Assay at 40 hr (AID 994); settings: LYMP1-002 lymphoblastoid cell viability; series mostly up to 92.2 µM;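 also: 0% = DMSO only and full inhibition = 92 µM tetraoctylammonium bromide; nearly all actives have a fitted effect of over 60% in size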
Procedure, shortened: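 Cytotoxicity was read as loss of cellular ATP (CellTiter-Glo luminescence) after 40 hr compound exposure at 37 C of 2500 LYMP1-002 lymphoblastoid cells per well. Concentration-response data were fitted with the standard Hill equation to give AC50.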

[15] = target: Estrogen receptor (Homo sapiens) (UniProt P03372); assay: qHTS assay for small molecule antagonists of estrogen receptor alpha signaling (AID 588513; active = well fitted curve in the direction sought with a large enough effect in the signal ratio, with a control signal flat, not every such curve was filed as active; the % refers to the signal ratio; also: % is scaled to controls: 0 for no effect and ±100 for the full control effect); settings: ER-alpha-UAS-bla HEK293, beta-lactamase ratio, antagonist mode; series mostly up to 76.9 µM
Procedure, shortened: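 Fluorescence from CCF4 substrate after 2 h at room temperature gave reporter activity; cells had been exposed to compound and 0.5nM 17-beta-estradiol for 18 h at 37 C. Hill-equation fitting yielded IC50 and maximal response.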

[16] = target: Vitamin D3 receptor (Homo sapiens) (UniProt P11473); assay: qHTS assay for small molecule antagonists of vitamin D receptor signaling (AID 588541; calls by dose curve;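 also: receptor activated by calcitriol during compound treatment; % is scaled to controls: 0 for no effect and ±100 for the full control effect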); settings: HEK293T VDR-UAS-bla, beta-lactamase ratio, antagonist mode; series mostly up to 76.7 µM
Procedure, shortened: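 VDR-UAS-bla HEK293T cells (2000/well, 2% charcoal-stripped FBS) were treated with titrated compounds plus 1-alpha,25-dihydroxyvitamin D3 (50 nM or 3 nM final) for 16 h at 37 C. CCF4 beta-lactamase fluorescence was read; Hill fits gave IC50.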

[17] = target: Vitamin D3 receptor (Homo sapiens) (UniProt P11473); assay: qHTS assay for small molecule agonists of vitamin D receptor signaling (AID 588543; calls by dose curve;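 also: 0% = DMSO basal and 100% = reference agonist control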); settings: HEK293T VDR-UAS-bla, beta-lactamase ratio, 16 h; series mostly up to 76.8 µM
Procedure, shortened: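 Reporter cells (HEK293T, VDR-UAS-bla) were seeded in medium with 2% charcoal-stripped serum and incubated 5 h, then compounds in concentration series were added for 16 h at 37 °C. Stimulation was scaled between DMSO basal and 50 nM 1α,25-dihydroxyvitamin D3.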

[18] = qHTS assay for small molecule agonists of the antioxidant response element (ARE) signaling pathway measured by Nrf2-dependant transcriptional activity (AID 720636; active = well fitted curve in the direction sought with a large enough effect in the repeat runs; an effect the other way counts as inactive or inconclusive;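 also: HepG2 cells with an ARE-driven luciferase reporter; % of control where 0% means no effect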); settings: ARE-luc HepG2, Nrf2 luciferase reporter, 16 h; series mostly up to 92.4 µM
Procedure, shortened: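 First, ARE-luc HepG2 cells attached for 6 hr at 37 C in 1% dialyzed FBS medium. Next, compound or DMSO was added and incubated 16 hr. Finally, ONE-Glo reagent was added and luminescence measured after 30 min.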

[19] = qHTS assay for small molecule antagonists of the retinoid-related orphan receptor gamma (ROR-gamma) signaling pathway - cell viability counter screen (AID 720652; active = well fitted curve in the direction sought with a large enough effect in the repeat runs; an effect the other way counts as inactive or inconclusive;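 also: CHO reporter cells with doxycycline-induced ROR-gamma expression; compound exposure lasted 16 hr before ATP read; % is scaled to controls: 0 for no effect and ±100 for the full control effect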); settings: RORgamma reporter cell line viability counter screen; series mostly up to 92.2 µM
Procedure, shortened: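 Cytotoxicity counter screen: intracellular ATP (CellTiter-Glo luminescence) measured in the doxycycline-induced CHO RORE-luciferase reporter line after 16 hr compound exposure at 37 C, 5% CO2.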

[20] = target: Nuclear receptor subfamily 1 group I member 2 (Rattus norvegicus) (UniProt Q9R1A7); assay: qHTS assay for small molecule activators of the rat pregnane X receptor (rPXR) signaling pathway (AID 651751; call rule not given here; also: 0% is about no effect); settings: rPXR reporter cells, luciferase (One-Glo), 24 h
Nuclear receptor subfamily 1 group I member 2 (Rattus norvegicus), sequence (Q9R1A7 whole entry, looked up): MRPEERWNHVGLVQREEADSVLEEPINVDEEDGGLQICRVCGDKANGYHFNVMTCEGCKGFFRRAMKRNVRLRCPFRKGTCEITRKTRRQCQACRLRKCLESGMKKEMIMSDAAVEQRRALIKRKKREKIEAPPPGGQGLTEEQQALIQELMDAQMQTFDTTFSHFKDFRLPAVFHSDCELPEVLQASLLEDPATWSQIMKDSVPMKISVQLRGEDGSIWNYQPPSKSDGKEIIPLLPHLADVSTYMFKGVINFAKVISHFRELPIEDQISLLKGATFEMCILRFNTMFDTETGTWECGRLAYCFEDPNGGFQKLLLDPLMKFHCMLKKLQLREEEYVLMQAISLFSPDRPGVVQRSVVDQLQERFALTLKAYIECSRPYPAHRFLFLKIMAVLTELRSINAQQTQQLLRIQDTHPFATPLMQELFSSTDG

Estrogen receptor (Homo sapiens), sequence (P03372 whole entry, looked up): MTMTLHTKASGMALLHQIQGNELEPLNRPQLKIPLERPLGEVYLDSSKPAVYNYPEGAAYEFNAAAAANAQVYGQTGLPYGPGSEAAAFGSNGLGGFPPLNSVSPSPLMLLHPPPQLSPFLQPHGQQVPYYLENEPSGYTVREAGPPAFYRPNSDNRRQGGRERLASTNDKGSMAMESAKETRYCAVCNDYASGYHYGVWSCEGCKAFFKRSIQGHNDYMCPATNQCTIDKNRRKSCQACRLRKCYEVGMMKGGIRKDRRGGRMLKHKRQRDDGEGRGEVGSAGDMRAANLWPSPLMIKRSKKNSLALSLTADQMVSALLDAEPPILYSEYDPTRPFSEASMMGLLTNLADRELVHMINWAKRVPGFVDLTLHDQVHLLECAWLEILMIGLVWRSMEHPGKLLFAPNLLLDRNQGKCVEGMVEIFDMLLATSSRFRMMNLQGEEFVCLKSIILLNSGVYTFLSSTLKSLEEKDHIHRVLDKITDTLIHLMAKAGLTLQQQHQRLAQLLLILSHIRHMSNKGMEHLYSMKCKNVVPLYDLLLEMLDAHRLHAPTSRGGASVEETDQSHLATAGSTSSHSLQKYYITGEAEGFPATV
Vitamin D3 receptor (Homo sapiens), sequence (P11473 whole entry, looked up): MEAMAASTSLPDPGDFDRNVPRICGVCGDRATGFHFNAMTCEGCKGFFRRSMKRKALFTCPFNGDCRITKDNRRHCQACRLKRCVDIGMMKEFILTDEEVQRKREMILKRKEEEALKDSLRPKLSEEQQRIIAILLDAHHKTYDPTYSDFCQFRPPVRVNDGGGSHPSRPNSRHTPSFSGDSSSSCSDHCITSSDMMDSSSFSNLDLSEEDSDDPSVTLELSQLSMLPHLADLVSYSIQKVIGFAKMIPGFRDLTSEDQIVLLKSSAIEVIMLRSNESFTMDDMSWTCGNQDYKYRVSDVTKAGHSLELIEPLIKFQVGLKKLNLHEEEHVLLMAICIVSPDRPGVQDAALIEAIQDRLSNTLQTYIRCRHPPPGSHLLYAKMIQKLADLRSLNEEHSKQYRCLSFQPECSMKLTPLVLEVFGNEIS

O=C(O)c1ccccc1
inactive: Potency [1] > 92 µM | outcome [2] | Potency [3] | Potency [4] | Potency [5] | Potency [6] | Potency [7] | Potency [8] | Potency [9] | Potency [10] | Potency [11] | Potency [12] | Potency [13] | Potency [14] | Potency [15] | outcome [16] | outcome [17] | Potency [18] | Potency [19] | max response [20] -2.75%

CCCCCCCCCCCCCC(=O)O
inactive: Potency [1] > 92 µM | outcome [2] | Potency [3] | Potency [5] | Potency [6] | Potency [7] | Potency [8] | Potency [9] | Potency [10] | Potency [11] | Potency [12] | Potency [13] | Potency [14] | Potency [15] | outcome [16] | outcome [17] | Potency [18] | Potency [19] | max response [20] -0.081% and -5.28%

C=CC(C)(CCC=C(C)C)OC(C)=O (centres undefined)
inactive: Potency [15] | outcome [16] | outcome [17] | Potency [18] | max response [20] 1.82%

COc1cc(/C=C/c2ccccc2)oc(=O)c1
inactive: Potency [1] > 92 µM | outcome [2] | Potency [4] | Potency [5] | Potency [6] | Potency [7] | Potency [8] | Potency [9] | Potency [10] | Potency [11] | Potency [12] | Potency [13] | Potency [14] | Potency [15] | outcome [16] | outcome [17]

CC1=C2[C@H](/C=C(\C)C(=O)O)CC[C@@H](C)[C@H]2CC1
inactive: outcome [2] | Potency [3] | Potency [4] | Potency [5] | Potency [6] | Potency [7] | Potency [8] | Potency [9] | Potency [10] | Potency [11] | Potency [12] | Potency [13] | Potency [14] | Potency [15] | outcome [16] | outcome [17] | Potency [18] | Potency [19] | max response [20] -3.01%

COc1ccc(/C=C/c2cc(OC)cc(=O)o2)cc1
inactive: Potency [1] > 92 µM | Potency [3] | Potency [4] | Potency [6] | Potency [7] | Potency [8] | Potency [9] | Potency [10] | Potency [11] | Potency [12] | Potency [13] | Potency [14] | Potency [15] | outcome [16] | outcome [17] | Potency [19]

C=C(C)C1CC=C(C)C(O)C1 (centres undefined)
inactive: Potency [1] > 92 µM | outcome [2] | Potency [3] | Potency [4] | Potency [5] | Potency [6] | Potency [7] | Potency [8] | Potency [9] | Potency [10] | Potency [11] | Potency [12] | Potency [13] | Potency [14] | Potency [15] | Potency [18] | Potency [19] | max response [20] 2.42%

C=CCc1ccc(OC)c(OC)c1
inactive: Potency [1] > 92 µM | outcome [2] | Potency [3] | Potency [4] | Potency [5] | Potency [6] | Potency [7] | Potency [8] | Potency [9] | Potency [10] | Potency [11] | Potency [12] | Potency [13] | Potency [14] | outcome [16] | outcome [17] | Potency [18] | Potency [19] | max response [20] -0.697% and 1.19%

CCCCCCCCCCCC(=O)O
inactive: Potency [1] > 92 µM | outcome [2] | Potency [3] | Potency [4] | Potency [5] | Potency [6] | Potency [7] | Potency [8] | Potency [9] | Potency [10] | Potency [11] | Potency [12] | Potency [13] | Potency [14] | Potency [18] | Potency [19] | max response [20] -4.75% and -1.77%
